Laboratory results published in PubChem BioAssay (Tox21).
Values joined by “and” are separate entries in the source; they are usually repeats but may differ in a detail not shown here. Equal values may be shown once. Results filed as inconclusive are left out. A call without a number means that no potency is given here. Some structures have more than one record in an assay (separate samples or runs), and their calls can disagree. Active and inactive are the calls of the source. Unless noted, calls follow the shape of the dose curve; as a rule, active = well fitted curve in the direction sought with a large enough effect in the repeat runs; inconclusive = weak or mixed curves; inactive = no such curve, though single readings can be large; an effect the other way counts as inactive or inconclusive.

Key:
[1] = qHTS assay to identify small molecule agonists of the peroxisome proliferator-activated receptor delta (PPARd) signaling pathway - cell viability counter screen (AID 743211); also: nearly all actives have a fitted effect of over 55% in size; also: potency is read from the fitted curve at half-maximal effect
Method in brief: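 PPARd-bla HEK293H cells (3000/well) were pre-incubated 5 h at 37 C, then exposed to compound for 17 h at 37 C. After 2 h with LiveBLAzer substrate, CellTiter-Glo was added to the same wells; luminescence read after 30 min at room temperature.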

[2] = qHTS assay to identify small molecule antagonists of the peroxisome proliferator-activated receptor delta (PPARd) signaling pathway - cell viability counter screen (AID 743213); also: nearly all actives have a fitted effect of over 50% in size; also: potency is read from the fitted curve at half-maximal effect
Method in brief: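 Luminescence from CellTiter-Glo, added after the bla read and incubated 30 min at room temperature, gives viability of HEK293H PPARd-bla cells exposed to compounds for 17 h at 37 C with 300 nM L165041.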

[3] = molecular target: Peroxisome proliferator-activated receptor delta (Homo sapiens) (UniProt Q03181); experiment: qHTS assay to identify small molecule antagonists of the peroxisome proliferator-activated receptor delta (PPARd) signaling pathway (AID 743215; active = well fitted inhibition curve with a large enough effect in the signal ratio in the repeat runs, not every such curve was filed as active; the % refers to the signal ratio;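 also: cells stimulated with agonist L165041 at 300 nM final during compound exposure; series mostly up to about 62 µM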)
Peroxisome proliferator-activated receptor delta (Homo sapiens), sequence (Q03181 whole entry, looked up): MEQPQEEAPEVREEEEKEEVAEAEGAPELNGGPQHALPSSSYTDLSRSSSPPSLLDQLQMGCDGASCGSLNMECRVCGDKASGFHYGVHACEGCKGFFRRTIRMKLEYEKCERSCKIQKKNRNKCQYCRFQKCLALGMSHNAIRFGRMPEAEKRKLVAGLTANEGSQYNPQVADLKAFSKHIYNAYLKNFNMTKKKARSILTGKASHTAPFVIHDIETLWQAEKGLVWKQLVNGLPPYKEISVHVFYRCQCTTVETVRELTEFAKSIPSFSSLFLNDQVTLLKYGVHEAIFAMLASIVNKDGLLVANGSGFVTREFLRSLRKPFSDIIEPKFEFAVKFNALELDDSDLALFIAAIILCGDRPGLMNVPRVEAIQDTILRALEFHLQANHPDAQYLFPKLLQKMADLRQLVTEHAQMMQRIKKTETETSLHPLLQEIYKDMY
Method in brief: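 PPARd UAS-bla HEK293H cells were pre-incubated 5 h at 37 C, then given test compounds in DMSO plus agonist L165041 (300 nM final). After 17 h at 37 C, beta-lactamase FRET substrate was added; fluorescence read after 2 h at room temperature.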

[4] = molecular target: Bile acid receptor (Homo sapiens) (UniProt Q96RI1); experiment: qHTS assay to identify small molecule antagonists of the farnesoid-X-receptor (FXR) signaling pathway (AID 743217; active = well fitted inhibition curve with a large enough effect in the signal ratio in the repeat runs, not every such curve was filed as active; the % refers to the signal ratio)
Bile acid receptor (Homo sapiens), sequence (Q96RI1 whole entry, looked up): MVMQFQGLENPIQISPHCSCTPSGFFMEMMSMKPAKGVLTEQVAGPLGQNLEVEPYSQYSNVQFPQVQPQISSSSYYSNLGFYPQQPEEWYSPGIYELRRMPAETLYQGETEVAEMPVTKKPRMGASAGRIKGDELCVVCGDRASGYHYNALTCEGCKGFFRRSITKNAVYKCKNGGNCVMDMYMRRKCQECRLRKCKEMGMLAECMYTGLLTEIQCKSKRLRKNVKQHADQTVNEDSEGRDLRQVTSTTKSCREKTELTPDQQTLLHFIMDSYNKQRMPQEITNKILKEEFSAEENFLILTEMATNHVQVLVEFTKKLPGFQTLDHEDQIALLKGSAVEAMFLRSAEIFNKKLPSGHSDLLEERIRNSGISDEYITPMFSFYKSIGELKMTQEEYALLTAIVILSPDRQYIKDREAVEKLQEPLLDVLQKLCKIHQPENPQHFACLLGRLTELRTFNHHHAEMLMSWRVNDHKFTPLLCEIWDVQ
Method in brief: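 FXR-UAS-bla HEK 293T cells pre-incubated 5 h at 37 °C, then exposed to compounds with chenodeoxycholic acid (50 uM final) for 16 h at 37 °C. Beta-lactamase reporter read by LiveBLAzer B/G FRET substrate fluorescence after 2 h at room temperature.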

[5] = molecular target: Bile acid receptor (Homo sapiens) (UniProt Q96RI1); experiment: qHTS assay to identify small molecule agonists of the farnesoid-X-receptor (FXR) signaling pathway (AID 743220; active = well fitted activation curve with a large enough effect in the signal ratio in the repeat runs, not every such curve was filed as active; the % refers to the signal ratio; also: potency is read from the fitted curve at half-maximal effect)
Method in brief: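 Beta-lactamase reporter under UAS control in GeneBLAzer FXR HEK 293T cells (5000/well) measured with LiveBLAzer FRET substrate after 2 h at room temperature. Compound exposure lasted 16 h at 37C.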

[6] = qHTS assay to identify small molecule antagonists of the farnesoid-X-receptor (FXR) signaling pathway - cell viability counter screen (AID 743221; active = well fitted cell-killing curve with a large enough effect in the repeat runs, not every such curve was filed as active; also: nearly all actives have a fitted effect of over 50% in size; also: potency is read from the fitted curve at half-maximal effect)
Method in brief: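 GeneBLAzer FXR-UAS-bla HEK 293T cells, compound plus chenodeoxycholic acid (50 uM final), 16 h at 37 C. CellTiter-Glo added to the same wells after the beta-lactamase read; luminescence read after 30 min at room temperature as viability.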

[7] = molecular target: Vitamin D3 receptor (Homo sapiens) (UniProt P11473); experiment: qHTS assay to identify small molecule agonists of the vitamin D receptor (VDR) signaling pathway (AID 743222; calls by dose curve)
Vitamin D3 receptor (Homo sapiens), sequence (P11473 whole entry, looked up): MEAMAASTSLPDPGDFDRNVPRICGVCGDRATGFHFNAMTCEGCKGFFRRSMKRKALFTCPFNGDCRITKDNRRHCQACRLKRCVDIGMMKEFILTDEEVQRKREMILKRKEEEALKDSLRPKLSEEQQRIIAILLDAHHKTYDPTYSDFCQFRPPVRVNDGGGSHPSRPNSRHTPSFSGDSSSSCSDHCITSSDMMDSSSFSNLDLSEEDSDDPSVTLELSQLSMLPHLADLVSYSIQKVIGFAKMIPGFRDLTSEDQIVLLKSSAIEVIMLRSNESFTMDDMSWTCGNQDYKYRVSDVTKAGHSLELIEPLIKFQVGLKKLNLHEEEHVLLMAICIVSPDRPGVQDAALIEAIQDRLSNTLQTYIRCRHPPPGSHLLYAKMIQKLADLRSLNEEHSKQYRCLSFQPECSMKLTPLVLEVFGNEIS
Method in brief: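 VDR-bla cells were plated 4 h at 37C/5% CO2, then exposed to compounds in DMSO for 16 h. After LiveBLAzer B/G FRET substrate addition and 2 h at room temperature, beta-lactamase reporter fluorescence was read.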

[8] = qHTS assay to identify small molecule agonists of the vitamin D receptor (VDR) signaling pathway - cell viability counter screen (AID 743224); also: nearly all actives have a fitted effect of over 50% in size; also: potency is read from the fitted curve at half-maximal effect
Method in brief: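 VDR-bla cells were preincubated 4 h at 37C/5% CO2, then exposed to compounds for 16 h. After the 2 h room-temperature bla FRET read, CellTiter-Glo was added to the same wells and luminescence read after 30 min.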

[9] = qHTS assay to identify small molecule antagonists of the vitamin D receptor (VDR) signaling pathway - cell viability counter screen (AID 743225); also: nearly all actives have a fitted effect of over 50% in size; also: potency is read from the fitted curve at half-maximal effect
Method in brief: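 VDR-UAS-bla HEK 293T cells were plated and incubated 4 h at 37C, then dosed with compound plus 3 nM (final) 1-alpha,25-dihydroxyvitamin D3 for 16 h. After the 2 h beta-lactamase read, viability in the same wells was read as CellTiter-Glo luminescence after 30 min at room temperature.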

[10] = qHTS assay to identify small molecule agonists of the NFkB signaling pathway - cell viability counter screen (AID 1159515; calls by dose curve; also: nearly all actives have a fitted effect of over 55% in size; also: potency is read from the fitted curve at half-maximal effect)
Method in brief: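 NFkB-bla ME-180 cells, 2,000/well, were plated overnight at 37 C, 5% CO2, then exposed to compounds in DMSO for 5 hr. After the bla FRET read, CellTiter-Glo was added to the same wells; luminescence was read after 30 min at room temperature.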

[11] = qHTS assay to identify small molecule antagonists of the retinoid-related orphan receptor gamma (ROR-gamma) signaling pathway - cell viability counter screen (AID 1159520); also: nearly all actives have a fitted effect of over 50% in size; also: potency is read from the fitted curve at half-maximal effect
Method in brief: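 Tet-on ROR gamma CHO cells were given compounds for 2 hr, then doxycycline hyclate at 1 uM final, and incubated 16 hr at 37 C. Viability was measured as ATP content by CellTiter-Glo luminescence.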

[12] = molecular target: Nuclear receptor ROR-gamma (Homo sapiens) (UniProt P51449); experiment: qHTS assay to identify small molecule antagonists of the retinoid-related orphan receptor gamma (ROR-gamma) signaling pathway (AID 1159521; also: nearly all actives have a fitted effect of over 50% in size; also: potency is read from the fitted curve at half-maximal effect)
Method in brief: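 Tet-on ROR-gamma CHO cells with ROR response element-luciferase reporter; compounds added 2 hr before 1 uM doxycycline induction, then 16 hr at 37 C. Antagonism scored as decreased ONE-Glo luminescence.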

[13] = qHTS assay to identify small molecule agonists of the AP-1 signaling pathway - cell viability counter screen (AID 1159525; calls by dose curve; also: nearly all actives have a fitted effect of over 55% in size; also: potency is read from the fitted curve at half-maximal effect)
Method in brief: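 AP-1-bla ME-180 cells in Opti-MEM with 0.5% dialyzed FBS, compound exposure 5 h at 37 C in 15-point titration. Viability read in the same wells as ATP content by CellTiter-Glo luminescence, normalised to tetra-n-octylammonium bromide and DMSO controls.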

[14] = qHTS assay to identify small molecule agonists of the AP-1 signaling pathway (AID 1159526; calls by dose curve; also: potency is read from the fitted curve at half-maximal effect)
[15] = qHTS assay to identify small molecule agonists of the farnesoid-X-receptor (FXR) signaling pathway - cell viability counter screen (AID 743218); also: nearly all actives have a fitted effect of over 45% in size; also: potency is read from the fitted curve at half-maximal effect
Method in brief: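 FXR-UAS-bla HEK 293T cells, plated 5 h at 37 C, were exposed to compounds for 16 h at 37 C. CellTiter-Glo was then added to the same wells as the bla readout; luminescence read after 30 min at room temperature.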

[16] = molecular target: Vitamin D3 receptor (Homo sapiens) (UniProt P11473); experiment: qHTS assay to identify small molecule antagonists of the vitamin D receptor (VDR) signaling pathway (AID 743223; active = well fitted inhibition curve with a large enough effect in the signal ratio in the repeat runs, not every such curve was filed as active; the % refers to the signal ratio)
Method in brief: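 VDR-bla cells were treated with compound plus 3 nM final 1alpha,25-dihydroxyvitamin D3 for 16 h at 37C. Beta-lactamase reporter read by B/G FRET substrate fluorescence after 2 h at room temperature. qHTS format.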

[17] = molecular target: Retinoic acid receptor RXR-alpha (Homo sapiens) (UniProt P19793); experiment: qHTS assay to identify small molecule agonists of the RXR signaling pathway (AID 1159527; calls by dose curve; also: nearly all actives have a fitted effect of over 35% in size; also: potency is read from the fitted curve at half-maximal effect)
Retinoic acid receptor RXR-alpha (Homo sapiens), sequence (P19793 whole entry, looked up): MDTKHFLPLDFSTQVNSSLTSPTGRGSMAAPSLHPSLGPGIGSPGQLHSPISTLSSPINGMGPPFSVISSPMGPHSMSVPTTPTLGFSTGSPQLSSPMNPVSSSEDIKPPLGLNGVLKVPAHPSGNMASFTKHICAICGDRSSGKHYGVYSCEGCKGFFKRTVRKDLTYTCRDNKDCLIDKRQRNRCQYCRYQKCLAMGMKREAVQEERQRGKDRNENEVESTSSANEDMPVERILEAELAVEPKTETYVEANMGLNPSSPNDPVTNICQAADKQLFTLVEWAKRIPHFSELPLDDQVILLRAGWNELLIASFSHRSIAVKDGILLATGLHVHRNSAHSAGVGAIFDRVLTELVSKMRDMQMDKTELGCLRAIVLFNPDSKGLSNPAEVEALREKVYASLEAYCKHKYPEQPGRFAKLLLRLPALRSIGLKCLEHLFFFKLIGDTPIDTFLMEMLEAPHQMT
Method in brief: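 GeneBLAzer RXR-alpha-UAS-bla HEK 293T cells in 2% charcoal-stripped FBS medium were exposed to compounds for 16 hr at 37 C in agonist mode. Beta-lactamase reporter read as 460/530 nm FRET ratio after 2 hr substrate loading.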

[18] = qHTS assay to identify small molecule agonists of the endoplasmic reticulum stress response signaling pathway - cell viability counter screen (AID 1159517; calls by dose curve; also: nearly all actives have a fitted effect of over 50% in size; also: potency is read from the fitted curve at half-maximal effect)
Method in brief: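 ESRE-bla HeLa cells, 1,500 per well, seeded overnight then treated with compounds for 5 hr at 37 C. After the beta-lactamase read, viability in the same wells is measured by CellTiter-Glo luminescence after 30 min at room temperature.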

[19] = molecular target: Peroxisome proliferator-activated receptor delta (Homo sapiens) (UniProt Q03181); experiment: qHTS assay to identify small molecule agonists of the peroxisome proliferator-activated receptor delta (PPARd) signaling pathway (AID 743212; calls by dose curve)
Method in brief: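 GeneBLAzer UAS-bla HEK293H cells carrying a PPARδ construct were exposed to compounds at 37 °C. Beta-lactamase activity was read by FRET fluorescence after 2 h at room temperature with LiveBLAzer B/G substrate.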

SMILES	Potency [1]	Potency [2]	Potency [3]	Potency [4]	Potency [5]	Potency [6]	Potency [7]	Potency [8]	Potency [9]	Potency [10]	Potency [11]	Potency [12]	Potency [13]	Potency [14]	Potency [15]	Potency [16]	Potency [17]	Potency [18]	Potency [19]
CCCCC/C=C\C/C=C\CCCCCCCC(=O)O	inactive	inactive	inactive	inactive	inactive	inactive	inactive	inactive	inactive	inactive	inactive	inactive	inactive	inactive	–	–	–	–	–
Oc1ccccc1O	–	–	inactive	–	–	inactive	inactive	inactive	inactive	inactive	inactive	8.74 µM (active) and 27.3 µM (active)	inactive	inactive	inactive	inactive	inactive	–	–
ClCCl	inactive	–	inactive	–	–	inactive	inactive	inactive	inactive	inactive	inactive	inactive	inactive	inactive	–	–	inactive	–	–
CCn1c2ccccc2c2cc([N+](=O)[O-])ccc21	inactive	–	–	–	–	inactive	–	inactive	–	inactive	inactive	inactive	inactive	inactive	inactive	–	–	inactive	–
CC1(C)CCC[C@]2(C)[C@H]3CCO[C@]3(C)CC[C@@H]12	–	–	inactive	–	–	inactive	inactive	inactive	inactive	inactive	inactive	inactive	inactive	inactive	inactive	inactive	inactive	–	–
CCCCCCC1CCCC(=O)O1 (configuration not stated)	inactive	–	inactive	–	–	inactive	–	inactive	inactive	inactive	inactive	inactive	inactive	inactive	inactive	inactive	–	–	–
O=S(=O)(O)c1ccccc1/C=C/c1ccc(-c2ccc(/C=C/c3ccccc3S(=O)(=O)O)cc2)cc1	–	–	–	–	31.3 µM (active)	inactive	–	inactive	inactive	inactive	inactive	inactive	inactive	31.3 µM (active)	inactive	–	35.2 µM (active)	–	–
C#CC1(O)CC[C@H]2[C@@H]3CCC4=CCCC[C@@H]4[C@H]3CC[C@@]21C (some centres not stated)	11.9 µM (active)	26.6 µM (active)	–	–	–	–	inactive	49 µM (active) and 23.7 µM (active)	21.3 µM (active)	13.4 µM (active)	61.1 µM (active) and 26.6 µM (active)	43.3 µM (active) and 23.7 µM (active)	43.6 µM (active) and 15.1 µM (active)	–	23.7 µM (active)	–	–	–	inactive
CC(C(=O)O)c1ccc2c(c1)[nH]c1ccc(Cl)cc12 (configuration not stated)	–	inactive	–	–	inactive	inactive	–	inactive	inactive	inactive	inactive	inactive	inactive	inactive	inactive	inactive	–	inactive	–
O=c1c(O)c(-c2ccc(O)cc2O)oc2cc(O)cc(O)c12	inactive	–	–	–	inactive	inactive	–	–	inactive	inactive	inactive	inactive	inactive	inactive	inactive	–	inactive	–	–
CCOc1ccc2ccccc2c1C(=O)N[C@@H]1C(=O)N2[C@@H]1SC(C)(C)[C@@H]2C(=O)O	inactive	inactive	inactive	–	inactive	inactive	inactive	inactive	inactive	inactive	inactive	inactive	inactive	inactive	inactive	inactive	inactive	–	inactive
CC(C)(C)c1ccc(C(O)CCCN2CCC(C(O)(c3ccccc3)c3ccccc3)CC2)cc1 (configuration not stated)	–	7.5 µM (active)	–	–	–	–	–	13.3 µM (active)	inactive	21.3 µM (active)	18.8 µM (active)	13.3 µM (active)	inactive	inactive	10.6 µM (active)	inactive	–	21.3 µM (active)	–
CC(C)=CCNc1ncnc2c1ncn2[C@@H]1O[C@H](CO)[C@@H](O)[C@H]1O	–	–	inactive	–	–	–	inactive	11.9 µM (active)	–	8.49 µM (active)	10.6 µM (active)	13.3 µM (active)	6.01 µM (active)	inactive	–	inactive	–	–	inactive
CCCCCCCCCCCCCCCC[N+](C)(C)CC	–	–	–	–	inactive	43.8 µM (active) and 29.8 µM (active)	–	21.9 µM (active)	13.8 µM (active) and 23.9 µM (active)	21.3 µM (active)	61.3 µM (active) and 23.7 µM (active)	17.3 µM (active) and 2.98 µM (active)	–	–	31 µM (active) and 29.8 µM (active)	–	–	24.6 µM (active)	–
CCCCOC(=O)CC	–	inactive	inactive	inactive	inactive	inactive	inactive	inactive	inactive	inactive	inactive	inactive	inactive	inactive	inactive	inactive	–	inactive	inactive
COc1cccc2c1C(=O)c1c(O)c3c(c(O)c1C2=O)C[C@@](O)(C(C)=O)C[C@@H]3O[C@H]1C[C@H](N)[C@H](O)[C@H](C)O1	24.7 µM (active) and 33.5 µM (active)	43.9 µM (active)	–	–	–	55.3 µM (active) and inactive	–	34.9 µM (active)	inactive	inactive	13.8 µM (active) and 15 µM (active)	30.8 µM (active) and inactive	inactive	–	55.3 µM (active) and 2.4 nM (active)	–	–	0.952 µM (active)	–
OC1CCC(C2CCCCC2)CC1 (configuration not stated)	–	inactive	inactive	inactive	inactive	inactive	inactive	inactive	inactive	inactive	inactive	inactive	inactive	inactive	inactive	inactive	inactive	–	inactive
O=C(O)Cc1ccc2c(c1)C(=O)c1ccccc1CO2	–	–	inactive	–	–	inactive	–	inactive	inactive	inactive	inactive	inactive	inactive	inactive	inactive	inactive	–	inactive	inactive
C=Cc1ccccc1C=C	–	inactive	inactive	inactive	inactive	inactive	inactive	inactive	inactive	inactive	inactive	inactive	inactive	inactive	inactive	inactive	–	inactive	inactive
